Reference: PubChem BioAssay (NCATS)
Results filed as inconclusive are left out. Calls of active or inactive are those of the source. Calls follow the shape of the dose curve; as a rule, active = well fitted curve in the direction sought with a large enough effect; inconclusive = small, poorly fitted or top-dose-only effect, or another doubt; inactive = no such curve, though single readings can be large; an effect the other way counts as inactive or inconclusive.

molecular target: Rap guanine nucleotide exchange factor 3 (Homo sapiens) (UniProt O95398); assay: Confirmatory qHTS for antagonist of cAMP-regulated guanine nucleotide exchange factor 3 (EPAC1) (AID 1645880); details: EPAC1 Rap1B-BODIPY-GDP exchange, fluorescence; series mostly up to 115 µM; also: nearly all actives have a fitted effect of over 55% in size; also: potency is read from the fitted curve at half-maximal effect
Sequence (O95398 whole entry, looked up): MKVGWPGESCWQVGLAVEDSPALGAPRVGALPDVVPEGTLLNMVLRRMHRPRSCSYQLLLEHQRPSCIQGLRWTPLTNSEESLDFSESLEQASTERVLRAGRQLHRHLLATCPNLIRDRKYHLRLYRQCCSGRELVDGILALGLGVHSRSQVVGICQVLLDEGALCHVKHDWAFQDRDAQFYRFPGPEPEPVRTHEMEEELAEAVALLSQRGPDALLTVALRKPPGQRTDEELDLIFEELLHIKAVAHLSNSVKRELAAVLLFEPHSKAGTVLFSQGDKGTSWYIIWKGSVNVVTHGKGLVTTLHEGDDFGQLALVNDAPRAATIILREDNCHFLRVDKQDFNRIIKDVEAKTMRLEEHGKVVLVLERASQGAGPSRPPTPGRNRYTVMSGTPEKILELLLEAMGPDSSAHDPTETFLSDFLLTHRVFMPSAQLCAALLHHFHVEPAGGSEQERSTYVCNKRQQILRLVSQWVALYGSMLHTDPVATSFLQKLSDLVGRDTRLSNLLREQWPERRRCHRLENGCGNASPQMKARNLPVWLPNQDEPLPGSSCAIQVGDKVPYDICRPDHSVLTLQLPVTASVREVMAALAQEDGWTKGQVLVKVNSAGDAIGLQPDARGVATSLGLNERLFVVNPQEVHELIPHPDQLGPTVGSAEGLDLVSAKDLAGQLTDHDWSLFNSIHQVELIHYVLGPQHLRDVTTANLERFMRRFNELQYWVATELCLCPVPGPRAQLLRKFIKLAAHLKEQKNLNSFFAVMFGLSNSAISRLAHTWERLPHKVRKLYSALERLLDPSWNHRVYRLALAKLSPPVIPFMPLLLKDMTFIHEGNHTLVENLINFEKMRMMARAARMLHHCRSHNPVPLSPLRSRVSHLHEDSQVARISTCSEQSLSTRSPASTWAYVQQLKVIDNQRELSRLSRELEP
Method in brief: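 Nucleotide exchange uses 100 nM EPAC1, 250 nM RAP1B-BODIPY-GDP and 50 uM GDP, with compounds in a concentration-titration series. After 5 min at room temperature, fluorescence (480 nm ex/540 nm em) is read every 5 min for 30 min. Data are normalized to control ATA and DMSO.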

Potency, inactive:
COc1ccc(SC[C@H](C)CN2CC[C@H](C)CCC2=O)cc1
Cc1ncc(CO)c(/C=N/NC(=O)c2cc(Br)ccc2O)c1O
O=C(Nc1ccc(Cl)cc1)N[C@@H]1CC[C@H](CCNS(=O)(=O)c2ccccc2F)O[C@@H]1CO
COc1ccccc1CNC(=O)CSc1ccc(-c2cccs2)nn1
N#Cc1cc(NC(=O)c2ccc(Cl)cc2)ccc1Sc1ccccc1
COc1ccc(NC(=O)Cn2c(SCc3cc(C)ccc3C)nc3ccncc32)c(OC)c1OC
CCOC(=O)C1CCCN(c2cc(=O)n(C3CCCCC3)c(=O)[nH]2)C1 (stereo not drawn)
CC(C(=O)Nc1ccccc1C(F)(F)F)n1nc(-c2ccccc2)c2c(c1=O)CCCC2 (stereo not drawn)
COc1cccc(-c2nc3cc(SC)ccc3cc2CN(C(=O)c2sccc2C)C2CC2)c1
COc1ccccc1N1CCN(c2ccc3c(c2)S(=O)(=O)c2cccc(C(=O)NCC4CC4)c2C3=O)CC1
CCOC(=O)N1CCC(N2CCOc3ccc(CN4CCC(O)(c5cccnc5)CC4)cc3C2)CC1
CCOc1ccc(-n2c(=O)[nH]cc(C(=O)Nc3ccc(OC)c(OC)c3)c2=O)cc1
CCC1CCCCN1CCCNC(=O)CCC(=O)N1CC(C)Oc2ccccc21 (stereo not drawn)
Nc1ccn(C2C=CC(CO)O2)c(=O)n1 (stereo not drawn)
O=S(=O)(NCc1ccco1)c1ccc(Cl)cc1Cl
COc1cccc(OC)c1NC(=O)c1ccc(-c2cc(Cl)ccc2Cl)o1
COCCCn1c(-c2ccccc2)nc2ccccc2c1=O
CCc1ccccc1NC(=O)c1oc(=O)c2ccccc2c1-c1ccccc1
COc1ccc(N2CCN(C3CCCCC3NS(=O)(=O)c3ccccc3)CC2)cc1 (stereo not drawn)
O=C(Nc1ccccc1N1CCOCC1)c1cccc2c(Br)cccc12
COc1cc(Nc2cc(C)nc3ncnn23)cc(OC)c1
COc1ccc(-c2nc3cc(C)ccc3cc2CN(C(=O)c2cccs2)C2CC2)cc1OC
NNc1nc2c(Cl)c(Cl)ccc2s1
CCCc1cc(C(=O)Nc2ccccc2SC)no1
Cc1ccc(S(=O)(=O)N2[C@@H](CO)CO[C@H]2CC(=O)c2ccc(F)cc2)cc1
CN(C)c1ccc(/C=C/c2ccnc3ccc(F)cc23)cc1
CCc1ccccc1NC(=O)CCC(=O)N1CCN(C(C)=O)CC1
Fc1ccccc1N1CCN(c2ncnc3onc(-c4ccc(Cl)cc4)c23)CC1
COCCN(CCOC)Cc1cc(=O)oc2cc(C)c(C)cc12
CC1(c2ccccc2)CC(C)(C)N2C(=O)Cc3cccc1c32 (stereo not drawn)
COc1cccc(-c2nc3cc(SC)ccc3cc2CN(C(=O)c2csc(C)n2)C2CC2)c1
CCC(C(=O)Nc1cc(OC)ccc1OC)n1nc(-c2ccccc2)c2c(c1=O)CCCC2 (stereo not drawn)
Cc1cc(NC(=O)CSc2nc(-c3ccccc3)nc3c2c(=O)n(C)c(=O)n3C)no1

Potency, active:
Cc1ccc(S(=O)(=O)N2[C@@H](c3ccc(C(C)(C)C)cc3)C(C(=O)O)=CC[C@H]2c2ccc(C(C)C)cc2)cc1 19 µM
COc1ccc(-c2[nH]c(-c3ccc(SC)cc3)nc2SCC(=O)Nc2nccs2)cc1 84.9 µM
O=C(O)c1cc(-c2ccc(-c3c(-c4ccc5c(c4)OCO5)noc3-c3ccsc3)cc2)nc2ccccc12 75.7 µM
COc1ccc(CCn2c(=N)c(S(=O)(=O)c3ccc(C)cc3)cc3c(=O)n4ccccc4nc32)cc1 79.4 µM
CC(C)N(C(=O)Nc1ccc2nsnc2c1)C(C)C 22.4 µM
Cc1ccc(S(=O)(=O)NC(=O)Cn2nnc(-c3ccccc3)c2COc2ccc3ccccc3c2)cc1 19 µM

molecular target: Rap guanine nucleotide exchange factor 3 (Homo sapiens) (UniProt O95398); assay: Confirmatory qHTS for agonist of cAMP-regulated guanine nucleotide exchange factor 3 (EPAC1) (AID 1645881); details: EPAC1 Rap1B BODIPY-GDP exchange fluorescence; series mostly up to 154 µM;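 also: EPAC1 catalysed release of BODIPY-GDP from Rap1B seen as fluorescence loss; nearly all actives have a fitted effect of over 75% in size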

Potency, inactive:
COc1ccc(SC[C@H](C)CN2CC[C@H](C)CCC2=O)cc1
Cc1ncc(CO)c(/C=N/NC(=O)c2cc(Br)ccc2O)c1O
O=C(Nc1ccc(Cl)cc1)N[C@@H]1CC[C@H](CCNS(=O)(=O)c2ccccc2F)O[C@@H]1CO
COc1ccccc1CNC(=O)CSc1ccc(-c2cccs2)nn1
Cc1ccc(S(=O)(=O)N2[C@@H](c3ccc(C(C)(C)C)cc3)C(C(=O)O)=CC[C@H]2c2ccc(C(C)C)cc2)cc1
N#Cc1cc(NC(=O)c2ccc(Cl)cc2)ccc1Sc1ccccc1
COc1ccc(NC(=O)Cn2c(SCc3cc(C)ccc3C)nc3ccncc32)c(OC)c1OC
CCOC(=O)C1CCCN(c2cc(=O)n(C3CCCCC3)c(=O)[nH]2)C1 (stereo not drawn)
CC(C(=O)Nc1ccccc1C(F)(F)F)n1nc(-c2ccccc2)c2c(c1=O)CCCC2 (stereo not drawn)
COc1cccc(-c2nc3cc(SC)ccc3cc2CN(C(=O)c2sccc2C)C2CC2)c1
COc1ccccc1N1CCN(c2ccc3c(c2)S(=O)(=O)c2cccc(C(=O)NCC4CC4)c2C3=O)CC1
CCOC(=O)N1CCC(N2CCOc3ccc(CN4CCC(O)(c5cccnc5)CC4)cc3C2)CC1
CCOc1ccc(-n2c(=O)[nH]cc(C(=O)Nc3ccc(OC)c(OC)c3)c2=O)cc1
CCC1CCCCN1CCCNC(=O)CCC(=O)N1CC(C)Oc2ccccc21 (stereo not drawn)
Nc1ccn(C2C=CC(CO)O2)c(=O)n1 (stereo not drawn)
O=S(=O)(NCc1ccco1)c1ccc(Cl)cc1Cl
COc1ccc(-c2[nH]c(-c3ccc(SC)cc3)nc2SCC(=O)Nc2nccs2)cc1
COc1cccc(OC)c1NC(=O)c1ccc(-c2cc(Cl)ccc2Cl)o1
COCCCn1c(-c2ccccc2)nc2ccccc2c1=O
CCc1ccccc1NC(=O)c1oc(=O)c2ccccc2c1-c1ccccc1
COc1ccc(N2CCN(C3CCCCC3NS(=O)(=O)c3ccccc3)CC2)cc1 (stereo not drawn)
O=C(Nc1ccccc1N1CCOCC1)c1cccc2c(Br)cccc12
COc1cc(Nc2cc(C)nc3ncnn23)cc(OC)c1
COc1ccc(-c2nc3cc(C)ccc3cc2CN(C(=O)c2cccs2)C2CC2)cc1OC
NNc1nc2c(Cl)c(Cl)ccc2s1
O=C(O)c1cc(-c2ccc(-c3c(-c4ccc5c(c4)OCO5)noc3-c3ccsc3)cc2)nc2ccccc12
CCCc1cc(C(=O)Nc2ccccc2SC)no1
Cc1ccc(S(=O)(=O)N2[C@@H](CO)CO[C@H]2CC(=O)c2ccc(F)cc2)cc1
CN(C)c1ccc(/C=C/c2ccnc3ccc(F)cc23)cc1
CCc1ccccc1NC(=O)CCC(=O)N1CCN(C(C)=O)CC1
Fc1ccccc1N1CCN(c2ncnc3onc(-c4ccc(Cl)cc4)c23)CC1
COCCN(CCOC)Cc1cc(=O)oc2cc(C)c(C)cc12
CC1(c2ccccc2)CC(C)(C)N2C(=O)Cc3cccc1c32 (stereo not drawn)
COc1cccc(-c2nc3cc(SC)ccc3cc2CN(C(=O)c2csc(C)n2)C2CC2)c1
CCC(C(=O)Nc1cc(OC)ccc1OC)n1nc(-c2ccccc2)c2c(c1=O)CCCC2 (stereo not drawn)
COc1ccc(CCn2c(=N)c(S(=O)(=O)c3ccc(C)cc3)cc3c(=O)n4ccccc4nc32)cc1
CC(C)N(C(=O)Nc1ccc2nsnc2c1)C(C)C
Cc1cc(NC(=O)CSc2nc(-c3ccccc3)nc3c2c(=O)n(C)c(=O)n3C)no1
Cc1ccc(S(=O)(=O)NC(=O)Cn2nnc(-c3ccccc3)c2COc2ccc3ccccc3c2)cc1
